Compound activity as filed in PubChem.
Shown are actives, neighbours in structure and some others; about 3.3% of the full set was active somewhere.
HCV inh: inhibitors of hepatitis C virus infection; Huh7.5.1 HCVcc-Cre infection, luciferase reporter, 44 h; Potency, µM (top dose mostly 41.8 µM), most hits filed as inhibitors; 340,000 tested, 3.4% active; AID 651820; active = well fitted inhibition curve with a large enough effect; inconclusive = small, poorly fitted or top-dose-only effect, or another doubt; inactive = no such curve, though single readings can be large or run the other way
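Cells seeded at 1,000/well and cultured 4 h, then compounds added followed by HCVcc-Cre virus (~0.5 moi). After 44 h further culture, luciferase substrate was added, plates held 15 min at room temperature, and luminescence read for 15 sec.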
Vaccinia Venus: vaccinia inhibition (Venus reporter) | Vaccinia virus Venus reporter expression, fluorescence | Potency, µM (titrated, usually from 36.5 µM), usual class: inhibitors | 330,000 tested, 0.46% active; calls by dose curve; tested in A549 cells; also: nearly all actives have a fitted effect of over 30% in size
VACV mCherry inh: vaccinia inhibition (mCherry reporter); AID 720579; Potency, µM (doses to about 36.5 µM), usual class: inhibitors; 310,000 tested, 0.63% active; Vaccinia virus mCherry reporter infection, fluorescence; calls by dose curve; tested in A549 cells; also: nearly all actives have a fitted effect of over 35% in size
Each line names hits and unclear results; the compound was inactive in the other large screens.

CC1COc2ccccc2N1C(=O)c1ccc(Cl)cc1 (stereo not given)	none
CCN(CC)CCN1C(=O)c2ccccc2NC1c1ccc(OC)c(COc2ccc(NC(C)=O)cc2)c1 (stereo not given)	none (no result: HCV inh)
CCc1noc(C)c1C(=O)N1CCOc2ccc(CN3CCCC(C(=O)c4cccnc4)C3)cc2C1 (stereo not given)	none (no result: HCV inh)
COc1ccc(CNC(=O)CN(c2ccc(C(C)C)cc2)S(=O)(=O)c2c(C)noc2C)cc1	HCV inh 10µM (no result: Vaccinia Venus, VACV mCherry inh)
Cc1oc(-c2ccccc2Cl)nc1Cn1cccc1C1=NC(c2ccccc2)CO1 (stereo not given)	HCV inh 11.2µM
CCc1nn2c(=O)cc(COC(=O)c3ccccc3NC(=O)COc3ccc(F)cc3)nc2s1	none (no result: HCV inh)
CC(=O)c1ccc(NS(=O)(=O)c2cccc(S(=O)(=O)c3ccc(Cl)cc3)c2)cc1	none (no result: HCV inh)
Oc1ccc(-c2cccnc2)cc1CNC1CN2CCC1CC2 (stereo not given)	none (no result: HCV inh)
COc1ccc(NC(=O)c2ccco2)cc1NC(=O)COc1ccc(C)cc1C	Vaccinia Venus inconclusive (no result: HCV inh)
O=[N+]([O-])c1ccc(C[n+]2c(-c3ccccc3)cc(-c3ccccc3)cc2-c2ccccc2)cc1	HCV inh 10µM
Cc1noc(C)c1C(=O)N(C)CC(=O)Nc1ccc(F)c(F)c1F	none
COC(=O)c1ccccc1S(=O)c1snnc1C (stereo not given)	none
CCOC(=O)C1(CCOC)CCN(Cc2ccc(COC)o2)CC1	none
C=CCn1c(SCC)nc2ccccc2c1=O	none (no result: HCV inh)
COc1ccc(CCNC(=O)c2ccc3nc(Cc4ccccc4)oc3c2)cc1OC	none (no result: HCV inh)
COc1cc(NC(=O)COc2cc(O)c3c(c2)OC(C)(C)CC3=O)cc(OC)c1OC	HCV inh 0.316µM, Vaccinia Venus inconclusive, VACV mCherry inh inconclusive
O=C(/C=C/Sc1ccc(C(F)(F)F)cn1)c1ccccc1	HCV inh 10µM (no result: Vaccinia Venus, VACV mCherry inh)
CCOc1cccc2sc(N(CCN(C)C)C(=O)CCS(=O)(=O)c3ccccc3)nc12	Vaccinia Venus inconclusive
CCOc1ccc(NC(=O)Cn2cc(C(=O)c3ccco3)c3ccccc32)cc1	none
COc1cc2nc(NC(=O)c3ccc(S(=O)(=O)N4CCc5ccccc54)cc3)sc2cc1OC	none (no result: HCV inh)
Cc1cc(Cl)nc2ccc(Cc3ccc4nc(Cl)cc(C)c4c3)cc12	HCV inh 10µM
COCCCNC(=O)c1cccc(NC(=O)c2ccccc2)c1	HCV inh inconclusive
O=C(CSc1ccc(C(F)(F)F)cn1)Nc1ccccc1	none
CC(=O)NC(Cc1ccc(Cl)cc1)C(=O)NCC(N)C(=O)c1ccccc1 (stereo not given)	none (no result: HCV inh)
Cc1cc(-n2c(C)nc3ccccc3c2=O)ccc1NC(=O)c1cccc([N+](=O)[O-])c1C	none (no result: HCV inh)
CCCCNc1nc2sc3c(c2c(=O)n1-c1cccc(Cl)c1)CCN(C)C3	HCV inh 4µM
COc1ccc(NC(=O)Cn2cc(C(=O)c3ccco3)c3ccccc32)cc1	HCV inh 3.55µM
CN1CCN(c2cc(N3CCCC3)c([N+](=O)[O-])cc2F)CC1	HCV inh inconclusive
Cc1c2ccncc2cc2c1[nH]c1ccccc12	HCV inh 6.3µM, Vaccinia Venus 10µM, VACV mCherry inh 16µM
Cc1nc(N2CCN(c3ccccn3)CC2)c2c(C)c(C(=O)Nc3c(F)cc(F)cc3Br)sc2n1	HCV inh 13µM (no result: Vaccinia Venus, VACV mCherry inh)
O=C(Nc1cccc(-c2cnc3ccccc3n2)c1)c1cccc(NC(=O)c2ccco2)c1	HCV inh 10µM (no result: Vaccinia Venus, VACV mCherry inh)
O=C(NCCCCc1ccccc1)c1cccc(NC(=O)c2ccccc2)c1	none
CCN(CC)C1CCN(C(=O)c2cnn(-c3ncc4c(n3)-c3ccccc3CCC4)c2COC)C1 (stereo not given)	none (no result: HCV inh)
O=C(C(Cl)Cl)N1c2ccccc2OCC1c1ccccc1 (stereo not given)	HCV inh 12.6µM (no result: Vaccinia Venus, VACV mCherry inh)
O=C1NC[C@H](c2ccccc2)N(CCCCC2CCCCC2)C1=O	Vaccinia Venus inconclusive, VACV mCherry inh 2.2µM (no result: HCV inh)
Cc1ccnc2cc(Cl)c(Cl)cc12	none (no result: HCV inh)
Cc1cc(Cl)nc2ccccc12	none (no result: HCV inh)
COc1cccc(C(=O)NC(C)c2nnc3n2CCN(CC=C(C)C)CC3)c1 (stereo not given)	none (no result: HCV inh)
CCOc1ccc2[nH]c(=O)c(CN(Cc3cccs3)C(CC)c3nnnn3C(C)(C)CC)cc2c1 (stereo not given)	HCV inh 10µM, Vaccinia Venus inconclusive, VACV mCherry inh inconclusive
O=C(NCc1cccs1)c1nc2c(nnn2Cc2ccccc2Cl)c(=O)[nH]1	HCV inh 5µM, Vaccinia Venus 7.1µM, VACV mCherry inh inconclusive
COc1ccccc1C1CN(CCNC(=O)c2cscn2)Cc2ccccc2O1 (stereo not given)	none (no result: HCV inh)
O=C(COc1ccc(Br)cc1)NC1CC1	none
COc1cccc(/C=N/n2cnc3cc(C)c(C)cc32)c1OC	HCV inh inconclusive
CC[C@]1(C(=O)OC)[C@H]2C(=O)N(C)C(=O)[C@H]2[C@H]2CN=C(SCc3ccc(Cl)cc3)N21	none
CCOC(=O)C(C(=O)OCC)C(c1ccccc1)N1CCN(c2ccccc2)CC1 (stereo not given)	none
O=C1NC[C@@H](CCCCN2C[C@H](Cc3ccc(O)cc3)N(CC3CCCCC3)C(=O)C2=O)N(Cc2ccccc2)C1=O	none (no result: HCV inh)
CC1COc2ccccc2N1S(=O)(=O)c1ccc(Cl)cc1 (stereo not given)	VACV mCherry inh inconclusive
CCCCCn1ccc(=O)c2c(C(F)(F)F)nccc21	HCV inh 11µM (no result: Vaccinia Venus, VACV mCherry inh)
Cc1nc([N+](=O)[O-])cn1Cc1cccc([N+](=O)[O-])c1	none
C=CCN1C(=O)c2ccc(C(=O)N3CCN(S(=O)(=O)c4cccc([N+](=O)[O-])c4)CC3)cc2C1=O	none (no result: Vaccinia Venus, VACV mCherry inh)
Cc1nc(N2CCC(C)CC2)c2c(C)c(C(=O)Nc3ccc(C)c(F)c3)sc2n1	none
COc1cccc2cc(-c3nc(-c4ccccc4)c(C)s3)c(=O)oc12	none (no result: HCV inh)
COc1ccc(-c2noc(N3CCC(C(=O)Nc4ccccc4Cl)CC3)n2)cc1	none
Cc1c2ccncc2c(C)c2c1[nH]c1ccccc12	HCV inh inconclusive, Vaccinia Venus 10µM, VACV mCherry inh 11µM
Cc1ccc(C(=O)COC(=O)CNC(=O)c2ccccc2)s1	none (no result: Vaccinia Venus, VACV mCherry inh)
O=C([O-])c1cc(-c2ccccc2)cc(-c2ccccc2)[n+]1Cc1ccccc1	none (no result: Vaccinia Venus, VACV mCherry inh)
O=C(NCCc1ccccc1)c1ccc(NC(=O)C2CCCCC2)cc1	none
Cc1ccc(NC(=O)CCn2c(=O)c3cccn3c3ccccc32)cc1Cl	none (no result: HCV inh)
O=C(NCCCCc1ccccc1)c1cccc(NC(=O)C2CCCC2)c1	HCV inh 8.91µM
CCOC(=O)c1sc(=S)n(-c2ccc(OC)cc2)c1C	none
Cn1c(SCC2CCCO2)nnc1C1CCN(Cc2ccc(-c3cccc(Cl)c3)o2)CC1 (stereo not given)	none (no result: HCV inh)
CN1CCC(N(C)C(=O)/C=C/c2cn(-c3ccccc3)nc2-c2cccs2)CC1	HCV inh 7.9µM, VACV mCherry inh inconclusive
COC(=O)CSc1nc2sc3c(c2c(=O)n1-c1ccccc1)CCN(C)C3	HCV inh inconclusive
CNc1sc(C(=O)c2ccccc2F)c(N)c1-c1nc2ccccc2s1	HCV inh 13µM (no result: Vaccinia Venus, VACV mCherry inh)
CCOc1ccc(-c2ccc(/C=C3/C(=N)N4C=CSC4=NC3=O)o2)c([N+](=O)[O-])c1	HCV inh 11µM
